The supplement of paper PMC7156485
± gives the standard deviation of the averaged measurements.

Experiments:
Details in all cases: concentration: 10 µM; 24 h
HCC1569 [1] = experiment: cell number relative to DMSO (% of DMSO); higher = more cells (less growth inhibition / toxicity)
Method in brief: (§1)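 In 384-well plates holding 800 HCC1569 or TDF cells per well in RPMI with 10% FBS, compounds were tested at 10 µM for 24 h at 37 °C in triplicate. Fixation used 3.7% formaldehyde. Staining used a rabbit anti-H1.0 antibody with an AlexaFluor 647 secondary, plus DAPI. Each value, H1.0 nuclear intensity or cell number, is a median of replicates shown as percent of the plate control, and HCC1569 values were smoothed for positional effects.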

TDF [2] = experiment: as above
Method in brief: as §1

TDF [3] = experiment: H1.0 immunofluorescence intensity relative to DMSO (% of DMSO); higher = stronger H1.0 induction, active = 120 or more
Method in brief: as §1

HCC1569 [4] = experiment: H1.0 immunofluorescence intensity relative to DMSO (% of DMSO); higher = stronger H1.0 induction, active = 140 or more
Method in brief: as §1
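Wherever H1.0 immunofluorescence intensity relative to DMSO is given: TDF is a line of transformed human dermal fibroblasts of mesenchymal origin.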
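Wherever cell number relative to DMSO is given: TDF denotes transformed human dermal fibroblasts of mesenchymal origin.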

CC(C)c1cccc(C(C)C)c1O [Propofol]
cell number (HCC1569 [1]): 99.2 ± 2.9 | cell number (TDF [2]): 93.1 ± 16 | H1.0 immunofluorescence intensity (TDF [3]): 93.7 (inactive) | H1.0 immunofluorescence intensity (HCC1569 [4]): 95.8 (inactive)

CCCC(C)(COC(N)=O)COC(=O)NC(C)C (stereo not given) [Carisoprodol]
cell number (HCC1569 [1]): 97.4 | cell number (TDF [2]): 90.8 | H1.0 immunofluorescence intensity (TDF [3]): 99.6 (inactive) | H1.0 immunofluorescence intensity (HCC1569 [4]): 106 (inactive)

CC12CCC3C(CCC4=CC(=O)CCC43C)C1CCC2=O (stereo not given) [4-Androstene-3,17-dione]
cell number (HCC1569 [1]): 95.3 | cell number (TDF [2]): 113 | H1.0 immunofluorescence intensity (TDF [3]): 101 (inactive) | H1.0 immunofluorescence intensity (HCC1569 [4]): 90 (inactive)

COc1ccc(CC2NCCc3cc(OC)c(OC)cc32)cc1OC.Cl (stereo not given)
cell number (HCC1569 [1]): 99.3 | cell number (TDF [2]): 109 | H1.0 immunofluorescence intensity (TDF [3]): 94.3 (inactive) | H1.0 immunofluorescence intensity (HCC1569 [4]): 80.5 (inactive)

CCNC1=Nc2ccc(Cl)cc2C(C)(c2ccccc2)O1.Cl (stereo not given)
cell number (HCC1569 [1]): 92.5 | cell number (TDF [2]): 105 | H1.0 immunofluorescence intensity (TDF [3]): 97.3 (inactive) | H1.0 immunofluorescence intensity (HCC1569 [4]): 141 (active)
